Screening results as filed in PubChem.
SMN2 splice up = SMN2 splice variant enhancement; AID 1458; HEK293 SMN2-luciferase splicing reporter, luminescence, 30-36 h; 2.8% of 210,000 active; Potency, µM (titrated, usually from 46.1 µM), for inactives: at the top dose activity change, positive = activation, most hits filed as activators; further: % of control where 0% means no effect; nearly all actives have a fitted effect of over 55% in size
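HEK293 cells carry an SMN2 minigene-luciferase reporter in which exon 7 inclusion puts luciferase in frame. Cells were seeded at 2000 cells/well, attached for 10-12 hours, then exposed to compounds for 30-36 hours at 37C before ONE-Glo luminescence.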
FLuc modulator = inhibits or activates purified firefly luciferase, miR-21 counter-screen. P08659. 6.9% of 360,000 active. purified FLuc, Km substrates, luminescence inhibition. Potency, µM (doses to about 57.5 µM), without a hit: at the highest dose activity change, negative = inhibition, usual class: inhibitors;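 further: plate controls were vehicle for no effect and reference inhibitor for full effect; nearly all actives have a fitted effect of over 55% in size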
Target sequence (P08659 whole entry, looked up): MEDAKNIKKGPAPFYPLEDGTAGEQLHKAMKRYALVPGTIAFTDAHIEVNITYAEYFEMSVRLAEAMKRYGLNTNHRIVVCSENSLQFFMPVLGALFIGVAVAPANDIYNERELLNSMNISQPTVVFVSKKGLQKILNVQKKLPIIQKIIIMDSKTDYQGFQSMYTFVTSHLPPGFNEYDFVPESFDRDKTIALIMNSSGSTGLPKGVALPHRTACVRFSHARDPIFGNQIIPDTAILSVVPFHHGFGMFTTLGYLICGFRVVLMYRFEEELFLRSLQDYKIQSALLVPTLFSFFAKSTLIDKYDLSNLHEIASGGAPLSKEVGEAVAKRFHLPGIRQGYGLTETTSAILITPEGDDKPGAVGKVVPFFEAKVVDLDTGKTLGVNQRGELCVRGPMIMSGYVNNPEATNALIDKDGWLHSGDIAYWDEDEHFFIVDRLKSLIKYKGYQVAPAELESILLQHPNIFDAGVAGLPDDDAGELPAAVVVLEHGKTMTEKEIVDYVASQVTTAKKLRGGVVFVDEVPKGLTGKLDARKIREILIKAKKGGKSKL
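Biochemical qHTS of compounds, final roughly 60 µM downward over six points, against 10 nM purified firefly luciferase using Km concentrations of substrates (10 uM D-luciferin, 10 uM ATP) in Tris acetate pH 7.5 buffer; luminescence output.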
NPC1 prom act = activates the NPC1 promoter | Huh7 NPC1 promoter luciferase reporter, 24 h | Potency, µM (doses to about 9.22 µM), for inactives: top-dose activation, actives largely listed as activators | 2.4% of 320,000 active | AID 485313; further: % of control where 0% means no effect; nearly all actives have a fitted effect of over 60% in size
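Stable NPC1-promoter luciferase Huh7 line; cpd (DMSO) 24 h, 37 °C, 5% CO2; Amplite luciferase reagent 10 min RT; luminescence readout. qHTS format.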
ELG1 genotox = inducers of genotoxicity in HEK293T ELG1-luciferase cells. HEK293T ELG1-luciferase reporter, luminescence, 16 h. Potency, µM (highest dose often 46 µM), without a hit: at the top dose activity change, positive = activation, most hits filed as activators. 1.3% of 330,000 active. AID 504466; further: % of control where 0% means no effect; nearly all actives have a fitted effect of over 60% in size
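After overnight (16 hr) compound treatment at 37 °C, ELG1-luciferase HEK293T cells were lysed with ONE-Glo; luminescence quantified 30 min later at room temperature.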
ELG1 DNA repair = blocks ELG1-dependent DNA repair in HEK293T cells; HEK293T ELG1-luciferase reporter, luminescence, 16 h; DNA damage induced by 5-fluorouridine; Potency, µM (titrated, usually from 46.1 µM), for inactives: at the top dose activity change, negative = inhibition, usual class: inhibitors; 2.3% of 330,000 active; AID 504467; further: on the % scale 0 is the no-effect control and ±100 the full control effect; nearly all actives have a fitted effect of over 55% in size
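Reporter activity after DNA damage by 5-fluorouridine is monitored. Compound-treated cells incubate 16 hr at 37 °C, then ONE-Glo is added for 30 min before luminescence reading.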
Rab9 prom act = Rab9 promoter activation; Huh7 Rab9 promoter-luciferase reporter, luminescence, 24 h; Potency, µM (doses to about 9.22 µM), without a hit: top-dose activation, negative = inhibition, actives largely listed as activators; 2.8% of 320,000 active; further: % of control where 0% means no effect; nearly all actives have a fitted effect of over 60% in size
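Luciferase signal after 10 min detection reagent at ambient indicates Rab9 promoter upregulation; stably transfected Huh7 cells were treated 24 h with compound in DMSO at 37 °C, 5% CO2.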
Numbers without * were called inactive; ? = inconclusive; · = not tested or not shown; [ ] = another dose, or the depositor's remark. An excerpt weighted towards active compounds, which were near 9.4% of everything screened. The call rests on the fitted dose curve; in most records, active means well fitted curve in the direction sought with a large enough effect; inconclusive means small, poorly fitted or top-dose-only effect, or another doubt; inactive means no such curve, though single readings can be large; an effect the other way counts as inactive or inconclusive. Potency means the concentration at half of the fitted maximal effect.

SMILES	SMN2 splice up	FLuc modulator	NPC1 prom act	ELG1 genotox	ELG1 DNA repair	Rab9 prom act
COc1ccc(S(=O)(=O)N2CCc3ccccc32)cc1C(=O)NCCc1ccccn1	-8%	-4%	-10%	-7%	18µM*	13%
O=C(Oc1cccc(/C=N/Nc2nc(Nc3ccccc3)nc(N3CCOCC3)n2)c1)c1ccco1	19%	7.6µM*	7%	0%	9.2µM*	0%
CCOc1cc(/C=C2/C(=O)ON=C2C)cc(Br)c1O	·	21µM*	-6%	2%	9%	-10%
Oc1ccccc1N1CCN(c2ccc3ccccc3n2)CC1	·	5.4µM*	1.3µM*	?	?	0.4µM*
Cn1cccc1C(=O)N1CCC2(CC1)CN(C(c1ccccc1)c1ccccc1)C2	-4%	·	·	·	·	·
COCn1c(COc2ccc3ccccc3c2)nc2ccccc21	11µM*	2.4µM*	2.8µM*	?	?	2.5µM*
COc1ccc(-c2ccnc3nc(N4CCN(c5ccccc5)CC4)nn23)cc1	1%	-7%	-1%	0%	7%	-13%
COc1ccc(-c2nc3ccccc3o2)cc1NC(=O)c1cccnc1	-1%	11µM*	·	·	·	·
CCn1cc(C(=O)NCc2cccnc2)c(=O)c2cc(F)c(N3CCN(C(=O)c4ccco4)CC3)cc21	-36%	0%	1%	-13%	21µM*	0%
CC(=O)Nc1ccc(NC(=O)C(=O)c2cn(CC(=O)N3CCCCC3)c3ccccc23)cc1	-45%	7%	-3%	2%	-15%	-4%
O=C(Nc1ccc(Br)cc1)c1ccco1	11µM*	13µM*	?	7.1µM*	?	3.2µM*
Oc1c(C(O)(c2ccccc2)c2ccc3ccccc3c2O)ccc2ccccc12	-3%[9.22 µM]	·	·	·	·	·
Nc1c(C(=O)Nc2ccc3c(c2)OCCO3)nnn1Cc1cccc(Cl)c1	·	?	?	12%	?	?
Cc1cccc(Nc2nc(N)nc(-c3oc4ccccc4c3C)n2)c1	·	?	18%	?	-3%	?
CC(C)Oc1ccc(N2C(=O)c3ccccc3C2=O)cc1	-18%	7.6µM*	1%	?	?	0%
CC(C)N(c1ccccc1)c1ccc(NC(=O)COC(=O)CCN2C(=O)c3cccc([N+](=O)[O-])c3C2=O)cc1	-4%	7%	-5%	-2%	?	1%
COc1cc(OC)c(NC(=O)c2ccc3nc(C(C)C)oc3c2)cc1Cl	·	3%	·	·	·	·
CCOc1ccc(/C=N/NC(=O)c2cc3c(OC)cccc3[nH]2)cc1	·	?	-5%	6%	-7%	-5%
Cc1ccc(-c2cc(C(=O)N3CC(C)CC(C)C3)c3ccccc3n2)o1 (stereo not drawn)	·	12µM*	1%	-1%	0%	2%
COc1ccc(NC(=O)c2nnn(-c3ccc(C(C)C)cc3)c2C)c(OC)c1	·	0%	·	·	·	·
Cc1cccc(NC(=O)c2ccc(S(=O)(=O)N3CCC(C)CC3)cc2)n1	·	-4%	-6%	-18%	?	-8%
c1ccc(Cc2nnc3sc(-c4ccc5c(c4)OCCO5)nn23)cc1	4%	13µM*	9%	?	?	?
O=C(O)/C=C/C(=O)Nc1ccc(-c2ccccc2)cc1	21%	6.7µM*	16%	14%	?	28%
Cc1cccc(C)c1NC(=O)CSc1cc(C(=O)c2nccn2C)c2ccccc2n1	-9%	3%	0%	-4%	15µM*	-3%
CCn1ccc(C(=O)Nc2ccccc2SC)n1	14µM*	?	?	?	?	4.5µM*
SMILES	SMN2 splice up	FLuc modulator	NPC1 prom act	ELG1 genotox	ELG1 DNA repair	Rab9 prom act
CCCCCCCCCCCCC/C=C/[C@@H](O)[C@H](CO)NC(C)=O	3%	·	·	·	·	·
Cc1ccc(-c2nc(-c3cccs3)c(-c3cccs3)[nH]2)cc1	-15%	-1%	·	·	·	·
O=C(CNC(=O)c1ccc2c(c1)OCO2)N/N=C(Br)/C=C/c1ccccc1	-11%	-18%	-9%	0%	?	-13%
O=C(Nc1ccc2ccccc2n1)c1ccccc1Br	·	3.4µM*	?	?	?	3.5µM*
Cc1cccc(NC(=O)c2sc3nc(N)c(C#N)cc3c2N)c1	16µM*	9.5µM*	2.8µM*	?	?	2.5µM*
CC(C)Oc1ccc(CNC(=O)c2ccc(CS(=O)Cc3ccccc3Cl)o2)cc1 (stereo not drawn)	·	-18%	·	·	·	·
Cc1ccccc1OCCn1c(-c2ccc(Cl)cc2)nc2ccccc2c1=O	-12%	4%	·	·	·	·
